About 79,000 compounds went through this panel and 15% of them were active in at least one assay; those are over-represented in the sample as a whole. The source made the active and inactive calls. Rule as the data show it: active = growth inhibition above about 70%; inactive = the rest.
Experiments:
[1] = NCI Yeast Anticancer Drug Screen. Data for the rad52 strain (AID 147);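 also: 0% = growth of vehicle-treated control cultures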; details: S. cerevisiae rad52 mutant growth inhibition, active compounds read high
Outline: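 Screen used a yeast mutant impaired in DNA repair. After compound exposure, growth was measured. Values reflect inhibition compared with vehicle-treated cells.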

[2] = NCI Yeast Anticancer Drug Screen. Data for the wt1 strain (AID 149);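 also: 0% = growth of vehicle-treated wt1 cultures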; details: S. cerevisiae wt1 strain (SPY 50644) growth inhibition, active compounds read high
Outline: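 Compounds are added to wt1 yeast cultures. Growth is then measured. Inhibition is expressed relative to vehicle-treated controls.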

[3] = NCI Yeast Anticancer Drug Screen. Data for the rad50EPP+ strain (AID 151);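 also: 0% = growth of vehicle-treated control cultures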; details: S. cerevisiae rad50 mutant strain, active compounds read high
Outline: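 Exposing the rad50EPP+ strain to each compound, growth was compared with vehicle-only cultures to give inhibition.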

[4] = NCI Yeast Anticancer Drug Screen. Data for the rad50 strain (AID 155);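 also: 0% = growth of vehicle-only cultures of the same strain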; details: S. cerevisiae rad50 strain growth inhibition, active compounds read high
Outline: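 Inhibition values express reduced yeast growth in compound-treated cultures relative to vehicle-treated controls.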

[5] = NCI Yeast Anticancer Drug Screen. Data for the mec2-1 strain (AID 157); details: S. cerevisiae mec2-1 strain, active compounds read high
Outline: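 Readout is yeast growth inhibition, normalised to vehicle-treated controls, in the mec2-1 strain exposed to compound.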

[6] = NCI Yeast Anticancer Drug Screen. Data for the sgs1 mgt1 strain (AID 161);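 also: 0% = growth of cultures given vehicle only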; details: S. cerevisiae sgs1 mgt1 strain, active compounds read high
Outline: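 Compounds are added to genetically altered yeast, and growth is compared with cultures given vehicle alone to give percent inhibition.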

[7] = NCI Yeast Anticancer Drug Screen. Data for the CLN2oe strain (AID 163);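 also: 0% = growth of vehicle-only control cultures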; details: S. cerevisiae CLN2oe strain, active compounds read high
Outline: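 Values reflect how much compound exposure reduced yeast growth, referenced to vehicle-exposed cells. Assay organism is a strain with a defined genetic change affecting cell-cycle control.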

[8] = NCI Yeast Anticancer Drug Screen. Data for the cln2 rad14 strain (AID 165);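 also: 0% = growth equal to vehicle treated cultures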; details: S. cerevisiae cln2 rad14 strain, active compounds read high
Outline: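 Relative to vehicle controls, growth inhibition of compound-treated cln2 rad14 yeast was recorded.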

[9] = NCI Yeast Anticancer Drug Screen. Data for the bub3 strain (AID 167); details: S. cerevisiae bub3 mutant strain, active compounds read high
Outline: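 Steps: expose the mutant yeast strain to compound; grow alongside vehicle-treated cultures; measure growth; express inhibition against the vehicle cultures.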

[10] = NCI Yeast Anticancer Drug Screen. Data for the wt2 strain (AID 169);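 also: 0% = growth of vehicle-treated yeast cultures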; details: S. cerevisiae wt2 strain growth inhibition, active compounds read high
Outline: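 Values express reduction in yeast growth under compound treatment, referenced to vehicle-treated cells.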

[11] = NCI Yeast Anticancer Drug Screen. Data for the mlh1 strain (AID 171);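 also: 0% = growth of vehicle-treated control cultures of the same strain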; details: S. cerevisiae mlh1 strain growth inhibition, active compounds read high
Outline: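 Steps: expose the defined-mutant yeast strain to compound; expose a parallel culture to vehicle; measure growth; express compound effect as inhibition relative to the vehicle culture.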

[12] = NCI Yeast Anticancer Drug Screen. Data for the sgs1 strain (AID 173);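 also: 0% = growth of vehicle-only control cultures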; details: S. cerevisiae sgs1 mutant, active compounds read high
Outline: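 Treat defined-mutant yeast with compound; measure growth; calculate inhibition relative to vehicle-treated cells.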

[13] = NCI Yeast Anticancer Drug Screen. Data for the rad18 strain (AID 177); details: S. cerevisiae rad18 mutant growth inhibition, active compounds read high
Outline: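 A genetically defined yeast mutant impaired in DNA damage repair was treated with test compounds, then its growth was measured against cultures receiving vehicle alone.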

[14] = NCI Yeast Anticancer Drug Screen. Data for the mlh1 rad18 strain (AID 175); details: S. cerevisiae mlh1 rad18 strain growth inhibition; at 50.0 µM; active compounds read high
Outline: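 Test agents were incubated with a yeast strain of defined genotype (DNA damage repair defect). Inhibition of growth was derived by comparison with vehicle-exposed cultures.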

[15] = NCI Yeast Anticancer Drug Screen. Data for the rad14 strain (AID 159);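 also: 0% = growth of vehicle-treated control cultures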; details: S. cerevisiae rad14 strain growth inhibition, active compounds read high
Outline: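 A mutant yeast strain defective in DNA damage repair is treated with compound; inhibition of its growth is scored against untreated, vehicle-exposed cultures.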

[16] = at 5.0 µM (retest, dose inferred, filed as 0.5)
[17] = at 50.0 µM (retest, dose inferred, filed as 5.0)

Measured: growth inhibition

CCOC(=O)c1csc(Br)n1
inactive: [1]; at 1.2 µM -2% | [1]; at 3.7 µM -3% | [1]; at 11.0 µM -7% | [1]; at 33.0 µM -5% | [1]; at 100.0 µM -9% | [2]; at 1.2 µM 3% | [2]; at 3.7 µM -3% | [2]; at 11.0 µM -3% | [2]; at 33.0 µM -3% | [2]; at 100.0 µM -5% | [3]; at 1.2 µM -2% | [3]; at 3.7 µM 4% | [3]; at 11.0 µM -2% | [3]; at 33.0 µM 0% | [3]; at 100.0 µM -4% | [4]; at 1.2 µM -5% | [4]; at 3.7 µM 1% | [4]; [16] -4% | [4]; at 11.0 µM 0% | [4]; at 33.0 µM -1% | [4]; [17] -3% | [4]; at 100.0 µM -12% | [5]; at 1.2 µM -7% | [5]; at 3.7 µM -2% | [5]; [16] -16% | [5]; at 11.0 µM -3% | [5]; at 33.0 µM -5% | [5]; [17] -7% | [5]; at 100.0 µM -3% | [6]; [16] -18% | [6]; [17] -6% | [7]; at 1.2 µM -2% | [7]; at 3.7 µM -5% | [7]; at 11.0 µM 0% | [7]; at 33.0 µM 0% | [7]; at 100.0 µM -4% | [8]; [16] -8% | [8]; [17] 39% | [9]; at 1.2 µM -5% | [9]; at 3.7 µM -4% | [9]; [16] -11% | [9]; at 11.0 µM -6% | [9]; at 33.0 µM -6% | [9]; [17] -7% | [9]; at 100.0 µM -14% | [10]; at 1.2 µM -2% | [10]; at 3.7 µM -2% | [10]; at 11.0 µM -2% | [10]; at 33.0 µM -4% | [10]; at 100.0 µM -4% | [11]; at 1.2 µM 3% | [11]; at 3.7 µM -7% | [11]; at 11.0 µM 0% | [11]; at 33.0 µM 3% | [11]; at 100.0 µM 0% | [12]; at 1.2 µM -2% | [12]; at 3.7 µM -2% | [12]; at 11.0 µM -1% | [12]; at 33.0 µM -3% | [12]; at 100.0 µM -6% | [13]; at 1.2 µM -1% | [13]; at 3.7 µM -3% | [13]; at 11.0 µM 1% | [13]; at 33.0 µM -4% | [13]; at 100.0 µM -14%
active: [4]; at 50.0 µM 98.6% | [5]; at 50.0 µM 99.5% | [6]; at 50.0 µM 97.8% | [8]; at 50.0 µM 83.5% | [9]; at 50.0 µM 99%

CC(=O)O[C@H]1C(=O)[C@@]2(C)[C@H]([C@H](OC(=O)c3ccccc3)[C@]3(O)C[C@H](OC(=O)[C@H](O)[C@@H](NC(=O)c4ccccc4)c4ccccc4)C(C)=C1C3(C)C)[C@]1(OC(C)=O)CO[C@@H]1C[C@@H]2O
inactive: [1]; at 1.2 µM 0% | [1]; at 3.7 µM 0% | [1]; at 11.0 µM 1% | [1]; at 33.0 µM 1% | [1]; at 100.0 µM 0% | [2]; at 1.2 µM -1% | [2]; at 3.7 µM -2% | [2]; at 11.0 µM -2% | [2]; at 33.0 µM -3% | [2]; at 100.0 µM -18% | [3]; at 1.2 µM -4% | [3]; at 3.7 µM -2% | [3]; at 11.0 µM -2% | [3]; at 33.0 µM 3% | [3]; at 100.0 µM 0% | [4]; at 1.2 µM -1% | [4]; at 3.7 µM -2% | [4]; at 11.0 µM 0% | [4]; at 33.0 µM -1% | [4]; at 50.0 µM 23.4% | [4]; at 100.0 µM -6% | [5]; at 1.2 µM -5% | [5]; at 3.7 µM -2% | [5]; at 11.0 µM 2% | [5]; at 33.0 µM -4% | [5]; at 50.0 µM 18.3% | [5]; at 100.0 µM -10% | [6]; at 50.0 µM -9% | [7]; at 1.2 µM -4% | [7]; at 3.7 µM -4% | [7]; at 11.0 µM -5% | [7]; at 33.0 µM -7% | [7]; at 100.0 µM -13% | [8]; at 50.0 µM 24.1% | [9]; at 1.2 µM -5% | [9]; at 3.7 µM -5% | [9]; at 11.0 µM 2% | [9]; at 33.0 µM -13% | [9]; at 50.0 µM -4.15% | [9]; at 100.0 µM -3% | [10]; at 1.2 µM -2% | [10]; at 3.7 µM -2% | [10]; at 11.0 µM -4% | [10]; at 33.0 µM -4% | [10]; at 100.0 µM -5% | [11]; at 1.2 µM -1% | [11]; at 3.7 µM -4% | [11]; at 11.0 µM -3% | [11]; at 33.0 µM -4% | [11]; at 100.0 µM -6% | [12]; at 1.2 µM -3% | [12]; at 3.7 µM -3% | [12]; at 11.0 µM -1% | [12]; at 33.0 µM -3% | [12]; at 100.0 µM -4% | [14] 15.8% | [13]; at 1.2 µM -5% | [13]; at 3.7 µM -1% | [13]; at 11.0 µM 1% | [13]; at 33.0 µM 2% | [13]; at 100.0 µM 0%

O=C1c2ccccc2C(=O)c2cc(S(=O)(=O)Nc3ccccc3)ccc21
inactive: [1]; at 1.2 µM 0% | [1]; at 3.7 µM 7% | [1]; at 11.0 µM 16% | [1]; at 33.0 µM 26% | [1]; at 100.0 µM 19% | [2]; at 1.2 µM 5% | [2]; at 3.7 µM 9% | [2]; at 11.0 µM 8% | [2]; at 33.0 µM 9% | [2]; at 100.0 µM 4% | [3]; at 1.2 µM 9% | [3]; at 3.7 µM 21% | [3]; at 11.0 µM 34% | [3]; at 33.0 µM 45% | [3]; at 100.0 µM 47% | [5]; at 1.2 µM -1% | [5]; at 3.7 µM 5% | [5]; [16] 33% | [5]; at 11.0 µM 12% | [5]; at 33.0 µM 21% | [5]; [17] 61% | [5]; at 100.0 µM 19% | [15]; at 1.2 µM -1% | [15]; at 3.7 µM 1% | [15]; at 11.0 µM 7% | [15]; at 33.0 µM 12% | [15]; at 100.0 µM 11% | [6]; [16] 51% | [6]; [17] 61% | [7]; at 1.2 µM -6% | [7]; at 3.7 µM -15% | [7]; at 11.0 µM 5% | [7]; at 33.0 µM 7% | [7]; at 100.0 µM 2% | [8]; [16] 22% | [8]; [17] 37% | [9]; at 1.2 µM 0% | [9]; at 3.7 µM 4% | [9]; [16] 58% | [9]; at 11.0 µM 24% | [9]; at 33.0 µM 33% | [9]; at 100.0 µM 25% | [10]; at 1.2 µM 3% | [10]; at 3.7 µM 6% | [10]; at 11.0 µM 9% | [10]; at 33.0 µM 14% | [10]; at 100.0 µM 8% | [11]; at 1.2 µM 0% | [11]; at 3.7 µM 2% | [11]; at 11.0 µM 10% | [11]; at 33.0 µM 14% | [11]; at 100.0 µM 12% | [12]; at 1.2 µM 2% | [12]; at 3.7 µM 5% | [12]; at 11.0 µM 18%
active: [5]; at 50.0 µM 91.4% | [6]; at 50.0 µM 96.2% | [8]; at 50.0 µM 92.2% | [9]; [17] 84% | [9]; at 50.0 µM 96.1%

— PubChem BioAssay (NCI)
